# Reference: PubChem BioAssay (EPA / NIEHS)
# “And” between values parts separate entries of the source, which are not always exact repeats. Equal values may be shown once. The source holds several records for some structures; these can differ, active in one and inactive in another. The source made the active and inactive calls. How the source made its calls: active means hit-call score of the fitted dose curve at least 0.9, where 1 is the maximum; inactive means score below 0.9.
# Experiment: ATG_AP_1_CIS: Attagene CIS-FACTORIAL HepG2 Assay for human Activator Protein 1 (AP-1) (AID 2282931)
# Details: HepG2 Attagene cis-factorial AP-1 reporter mRNA; actives raise or lower the signal
# Method: ATG_CIS is a cell-based, multiplexed-readout assay that uses HepG2, a human liver cell line, with measurements taken at 24 hours after chemical dosing in a 24-well plate.ATG_AP_1_CIS is one of 52 assay component(s) measured or calculated from the ATG_CIS assay. It is designed to make measurements of mRNA induction, a form of inducible reporter, as detected with fluorescence intensity signals by Reverse transcription polymerase chain reaction (RT-PCR) and Capillary electrophoresis technology.Data from the assay component ATG_AP_1_CIS was analyzed into 1 assay endpoint. This assay endpoint, ATG_AP_1_CIS, was analyzed with bidirectional fitting relative to DMSO as the negative control and baseline of activity. Using a type of inducible reporter, measures of mRNA for gain or loss-of-signal activity can be used to understand the reporter gene at the transcription factor-level as they relate to the gene FOS and JUN. Furthermore, this assay endpoint can be referred to as a primary readout, because this assay has produced multiple assay endpoints where this one serves a reporter gene function. To generalize the intended target to other relatable targets, this assay endpoint is annotated to the dna binding intended target family, where the subfamily is basic leucine zipper.
# Human liver HepG2 cells are transiently transfected with multiple reporter transcription units (MRTUs) in 6-well plates using FuGene 6 reagent (Roche; 3 ml FuGene/1 mg DNA). The MRTU constructs are regulated by a cis-regulating element (promoter). […] A major difference between the CIS and TRANS system is that in CIS activities of endogenous TFs are measured, whereas the TRANS assay evaluates changes in activities of exogenous, chimeric NR-Gal4 proteins. […] At the end of 24 hour incubation, total RNA was isolated using TriZol reagent (Invitrogen). The isolated RNA is then reverse-transcribed using oligo(dT) primer and Mo-MLV reverse transcriptase (Invitrogen) with DNAse I (Ambion) treatment for 30 min. The one-tenth of the produced cDNA was amplified by PCR using Taq DNA polymerase (Invitrogen) and two reporter sequence-specific primers. The PCR products were fluorescently labeled by primer extension with 6-arboxyfluorescein (6-FAM) 5'-labeled reporter sequence-specific primer (2 min at 95 C, 20 s at 68 C and 10 min at 72 C) and these products were digested with 5U of HpaI (New England Biolabs) for 2h at 37 C. The fragments were purified using Qiaquick PCR columns (Qiagen), analyzed on an ABI 3130xL genetic analyzer (Applied Biosystems) with peak positions identified by using a set of X-rhodamine (ROX)-labeled MapMarker1000 molecular weight standards (BioVentures). The raw capillary electrophoresis data was processed using Attagraph software (Attagene).
SMILES,AC50,outcome
CC[C@H](c1ccc(O)cc1)[C@@H](CC)c1ccc(O)cc1,11.1 µM (active) and 7.83 µM (active) and 9.21 µM (active),
CCCCCCC(=O)O,,inactive
CN1CCN(c2ccccc2/C=C2\SCCN(c3ccc(Cl)c(Cl)c3)C2=O)CC1,,inactive
CCc1nn(C2CCCCC2)c2cc(C3(C#N)CCC(C(=O)O)CC3)ccc12 (stereo not given),,inactive
O=[N+]([O-])c1ccc(O)cc1,,inactive
COCC(C)OCC(C)O (stereo not given),,inactive
Cc1cc(CCN2CCN(c3nsc4ccccc34)CC2)cc2c1NC(=O)CC2(C)C,3.21 µM (active),
NC(=O)N(O)[C@@H]1C=C[C@H](Oc2cccc(Oc3ccc(F)cc3)c2)C1,,inactive
OCCC(F)(F)C(F)(F)C(F)(F)C(F)(F)C(F)(F)C(F)(F)F,77.3 µM (active),inactive
CCCOC(=O)c1ccc(O)cc1,48.2 µM (active),inactive
C#C[C@]1(O)CC[C@H]2[C@@H]3CCC4=CC(=O)CC[C@@H]4[C@H]3CC[C@@]21C,,inactive
ClC1=C(Cl)C(Cl)(Cl)C(Cl)=C1Cl,,inactive
Cc1oc(-c2ccccc2)nc1CCOc1ccc(C[C@H](Nc2ccccc2C(=O)c2ccccc2)C(=O)O)cc1,,inactive
CC(=O)NC1(c2cccc(F)c2)CCN(CC[C@@]2(c3ccc(Cl)c(Cl)c3)CN(c3ccccc3)C(=O)CO2)CC1,14.5 µM (active),
CCCCCCCCCCCCc1ccccc1S(=O)(=O)O,,inactive
Oc1cccc(O)c1,,inactive
CCC(=C(c1ccc(O)cc1)c1ccc(OCCN(C)C)cc1)c1ccccc1,,inactive
COCC(C)O (stereo not given),,inactive
CCCCCCCCCCCCCCCS(=O)(=O)Oc1ccccc1,,inactive

SMILES,AC50,outcome
CC(C)(C)c1ccc(O)c(C(C)(C)C)c1,15.9 µM (active),
CN1CCC[C@H]1c1cccnc1,,inactive
CC(C)CCCCCCOC(=O)CCCCC(=O)OCCCCCCC(C)C,,inactive
CCCCCCCCCCCCCC[N+](C)(C)C,6.78 µM (active) and 7.32 µM (active),
Cc1ccc(S(=O)(=O)O)c(C)c1,,inactive
CC1=C(/C=C/C(C)=C/C=C/C(C)=C/C(=O)O)C(C)(C)CCC1,42 µM (active),inactive
CCCCCCCCC(=O)O,,inactive
CC(O)C(=O)O (stereo not given),,inactive
CC[C@H](C)[C@@H](C(=O)O)n1sc2ccccc2c1=O,,inactive
CCCCC[C@H](O)CC(=O)CCc1ccc(O)c(OC)c1,,inactive
N#C[C@@H]1CC(F)(F)CN1C(=O)CNC1CC2CCC(C1)N2c1ncccn1 (stereo not given in full),,inactive
O=C(O)Cc1cc(I)c(Oc2cc(I)c(O)c(I)c2)c(I)c1,16.5 µM (active) and 122 µM (active),
CCc1ccc(CCOc2ccc(CC3SC(=O)NC3=O)cc2)nc1 (stereo not given),,inactive
CC(C)(C)c1cccc(C(C)(C)C)c1O,128 µM (active),
CCCCC(CC)COC(=O)CCCCC(=O)OCc1ccccc1 (stereo not given),,inactive
CC(=O)CC(C)(C)O,,inactive
O=C1OC2(c3ccccc31)c1cc(Br)c(O)c(Br)c1Oc1c2cc(Br)c(O)c1Br,,inactive
FC(F)(I)C(F)(F)C(F)(F)C(F)(F)C(F)(F)C(F)(F)I,,inactive
